MITF TRPM1 inh = inhibitors of MITF-driven TRPM1 promoter in melanoma cells. SK-MEL-5 TRPM1 promoter luciferase, 24 h. inhibition, % at 12.5 µM. 0.83% of 330,000 active. AID 488899;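 active = mean inhibition across replicates of 60% or more, whatever share of single replicates reaches that level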
PAX8 reporter = inhibitors of PAX8 transcriptional activity in RMG-I cells. AID 652154. 1.2% of 360,000 active. inhibition, % at 12.6 µM. RMG-I TPO-luciferase reporter, SteadyGlo, 24 h;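 active = mean replicate inhibition at least 60% with every replicate also reaching 60%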;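 also: luciferase light reporting Pax8 driven TPO promoter activity; plate controls were median of neutral control wells for no effect and mitoxantrone controls for full effect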
EBV LMP1 NFkB = reduces LMP1-driven NF-kappaB luciferase signal | 0.69% of 350,000 active | inhibition, % at 12.5 µM | LMP1-induced NF-kappaB luciferase reporter cells, luminescence | AID 504558; in the data active = inhibition above about 41%;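 also: 0% = neutral control wells and 100% = reference inhibitor control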
aSyn 5UTR inh = 5' untranslated region of α-synuclein, MLPCN primary screen. alpha-synuclein 5'UTR reporter, inhibitor activity. inhibition, % (tested at 7.5 µM). 0.82% of 300,000 active; in the data active = inhibition above about 60%;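 also: H4 neuroglioblastoma cells stably carrying SNCA 5'UTR luciferase fusion; 0% = DMSO wells and 100% = positive control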
Shn3 inh set2 = reduces Shn3 3'UTR luciferase signal in osteoblasts. Clone20 osteoblast Shn3 3'UTR firefly luciferase, 24 h. inhibition, % at 12.5 µM. 0.52% of 360,000 active. AID 588674;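 active = mean inhibition of at least 75% with every replicate also reaching 75%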;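 also: 0% = median of neutral control wells and 100% = pilot-screen positive control compound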
* hit, by the source's call; ? = inconclusive; · = no result given. In the library only some 2.1% were active in any assay of this set; here they are far more common.

SMILES	MITF TRPM1 inh	PAX8 reporter	EBV LMP1 NFkB	aSyn 5UTR inh	Shn3 inh set2
C[C@@H]1CN([C@@H](C)CO)S(=O)(=O)c2ccc(C#Cc3ccncc3)cc2O[C@H]1CN(C)C(=O)Nc1ccc2c(c1)OCO2	·	103.1*	·	·	·
Cc1ccc(S(=O)(=O)Nc2ccc3c(c2)CC(=O)N([C@H](C)CO)C[C@H](C)[C@H](CN(C)Cc2ccc(Cl)c(Cl)c2)O3)cc1	·	6.9	·	·	·
CC(NCc1cccc(OCc2ccccc2)c1)C(O)c1ccccc1 (stereo not drawn)	-5.8	4.7	-9.8	3.8	6.1
Cc1c(C(=O)Nc2ccc(S(=O)(=O)N(C)C3CCN(C)CC3)cc2)oc2ccccc12	-7.8	14.9	-19.1	·	-10.1
CCC(Oc1ccccc1)C(=O)NC1CCCCCC1 (stereo not drawn)	11.4	2.8	3.9	9.3	-5.9
O=C(O)c1ccc(NC2=C/C(=N/S(=O)(=O)c3ccccc3)c3ccccc3C2=O)cc1	62.7*	79.8*	-11.7	·	?
CCN(CC)CCC(=O)N1C/C(=C/c2ccccc2)C(=O)/C(=C\c2ccccc2)C1	·	-12.7	?	·	74.8
COc1cccc(-c2cc(=O)c3cc(NC(=O)c4ccccc4)ccc3[nH]2)c1	19.7	51.8	0.8	81.8*	11.0
COc1ccc(/C=C2/C(=O)ON=C2c2ccccc2)cc1OC	28.2	3.9	9.4	-12.3	12.1
COC(=O)c1ccccc1NC(=O)CC(=O)Nc1ccccc1C(=O)OC	-14.8	2.8	50.4*	-63.5	0.2
COC(=O)CCN(Cc1cccc(OC)c1OC)S(=O)(=O)c1ccccc1Br	·	-18.5	·	·	·
Cc1cccc(S(=O)(=O)N2CCCCN3[C@H](C2)[C@H](c2ccc(-c4ccncc4)cc2)[C@@H]3CO)c1	·	-3.6	·	·	·
C=CCn1c(SCc2csc(C)n2)nc2sc3c(c2c1=O)CCCCC3	2.8	·	-2.2	-3.8	24.7
O=C1ON=C(c2ccccc2)/C1=C/c1ccc(-c2ccccc2[N+](=O)[O-])o1	67.1*	19.7	-7.4	·	?
O=C(Nc1ccc(F)cc1F)c1csc(-c2ccccc2)n1	-0.3	-13.7	-8.8	-95.3	-3.1
COc1ccc(NC(=O)CCC(=O)N/N=C/c2cccnc2)cc1	-2.4	3.4	-11.1	15.9	-4.2
COC(=O)c1ccccc1NC(=O)COC(C)=O	1.8	·	-5.7	-12.8	2.5
CC1CCN(S(=O)(=O)c2ccc3c(c2)N(CC(=O)NCCCOC(C)C)C(=O)CO3)CC1	-14.0	8.7	3.8	-9.8	0.0
COc1ccc(S(=O)(=O)NCCc2csc(-c3cccnc3)n2)cc1	-7.8	-9.8	77.5*	-17.9	-14.0
CCc1ccc(S(=O)(=O)/N=C2/C=C(Sc3ncn[nH]3)C(=O)c3ccccc32)cc1	70.0*	·	23.9	·	98.0*
Cc1c(C=O)c2ccccn2c1C(=O)c1ccccc1Cl	7.0	-0.1	53.0*	12.4	5.2
Cc1cccc(N(CC(=O)NC2CCCCC2)C(=O)c2ccc(C)s2)c1	7.4	·	2.6	-13.3	13.5
COc1cc2c(cc1NC(=O)c1ccc(C)c([N+](=O)[O-])c1)oc1ccccc12	-14.7	4.8	-4.7	-2.7	-26.0
C[C@@H]1CCCCO[C@@H](CN(C)CC2CCCCC2)[C@@H](C)CN([C@H](C)CO)C(=O)c2cc(NS(=O)(=O)c3cccs3)ccc2O1	·	8.1	·	·	·
COc1ccc(N2CCN(C(=O)Cn3cncn3)CC2)cc1	-2.2	20.7	4.1	-22.8	11.4
O=C(O)CNC(=O)c1ccc(OC(F)F)cc1	8.8	·	3.5	-14.1	-9.9
COC(=O)c1cnc(Oc2ccc(NC(=O)NC(=O)c3c(OC)cccc3OC)cc2)cc1C(F)(F)F	38.0	72.8*	8.3	74.5*	37.3
C=CCCc1ccc(C#N)c(SCc2c(C(=O)OCC)c3cc(OC(C)=O)c(Br)cc3n2C)n1	24.7	·	8.3	-3.9	89.4*
Cc1ccccc1/C=N/Nc1ccnc2cc(Cl)ccc12	68.0*	7.0	-38.5	-51.5	82.4
COc1cc(NC(=O)c2ccc([N+](=O)[O-])o2)ccc1NC(=O)c1ccco1	84.2*	89.9*	-33.6	10.6	68.2

High-throughput results as filed in PubChem BioAssay.
